In PubChem BioAssay (NCI):
Compounds without any hit were thinned out: in the full panel of roughly 79,000, 15% have a hit. The source made the active and inactive calls. Rule as the data show it: active = growth inhibition above about 70%; inactive = the rest.

What was measured:
[1] = NCI Yeast Anticancer Drug Screen. Data for the rad52 strain (AID 147);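 also: 0% = growth of vehicle-treated control cultures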; settings: S. cerevisiae rad52 mutant growth inhibition, hits give high values
Outline: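 The repair-mutant yeast strain was incubated with compounds, then growth was read and inhibition derived relative to vehicle.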

[2] = NCI Yeast Anticancer Drug Screen. Data for the wt1 strain (AID 149);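 also: 0% = growth of vehicle-treated wt1 cultures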; settings: S. cerevisiae wt1 strain (SPY 50644) growth inhibition, hits give high values
Outline: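 Measured: growth of wt1 yeast under compound versus vehicle treatment, reported as inhibition.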

[3] = NCI Yeast Anticancer Drug Screen. Data for the rad50EPP+ strain (AID 151);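 also: 0% = growth of vehicle-treated control cultures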; settings: S. cerevisiae rad50 mutant strain, hits give high values
Outline: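 Vehicle-normalised growth inhibition; rad50EPP+ yeast strain, altered in DNA damage repair, compound-treated.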

[4] = NCI Yeast Anticancer Drug Screen. Data for the mgt1 strain (AID 153); settings: S. cerevisiae mgt1 mutant growth inhibition, hits give high values
Outline: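 Vehicle-normalized growth inhibition is determined in mgt1 yeast, a strain selected for a defined alteration in DNA repair or cell cycle control.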

[5] = NCI Yeast Anticancer Drug Screen. Data for the rad50 strain (AID 155);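 also: 0% = growth of vehicle-only cultures of the same strain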; settings: S. cerevisiae rad50 strain growth inhibition, hits give high values
Outline: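 Growth of the mutant yeast was measured after compound exposure and referenced to vehicle-treated cultures.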

[6] = NCI Yeast Anticancer Drug Screen. Data for the mec2-1 strain (AID 157); settings: S. cerevisiae mec2-1 strain, hits give high values
Outline: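 Mutant yeast (mec2-1) grown with compound; growth inhibition relative to vehicle control reported.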

[7] = NCI Yeast Anticancer Drug Screen. Data for the sgs1 mgt1 strain (AID 161);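 also: 0% = growth of cultures given vehicle only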; settings: S. cerevisiae sgs1 mgt1 strain, hits give high values
Outline: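 This yeast growth screen uses a strain with defined DNA-repair lesions; compound-treated growth is compared with vehicle-treated growth.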

[8] = NCI Yeast Anticancer Drug Screen. Data for the CLN2oe strain (AID 163);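 also: 0% = growth of vehicle-only control cultures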; settings: S. cerevisiae CLN2oe strain, hits give high values
Outline: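 Compounds are applied to yeast harbouring a defined cell-cycle control change; reduced growth compared with vehicle-treated controls gives the value.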

[9] = NCI Yeast Anticancer Drug Screen. Data for the bub3 strain (AID 167); settings: S. cerevisiae bub3 mutant strain, hits give high values
Outline: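 Whole-cell yeast assay. The mutant strain was incubated with compounds, and growth inhibition was determined by comparison with vehicle-treated cells.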

[10] = NCI Yeast Anticancer Drug Screen. Data for the wt2 strain (AID 169);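 also: 0% = growth of vehicle-treated yeast cultures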; settings: S. cerevisiae wt2 strain growth inhibition, hits give high values
Outline: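 Against vehicle-treated controls, the growth of yeast exposed to each compound was compared, and the inhibition was recorded.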

[11] = NCI Yeast Anticancer Drug Screen. Data for the mlh1 strain (AID 171);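 also: 0% = growth of vehicle-treated control cultures of the same strain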; settings: S. cerevisiae mlh1 strain growth inhibition, hits give high values
Outline: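 Measured: yeast growth. Reference: vehicle-treated controls. Organism: strain with a defined alteration affecting DNA damage repair or cell cycle control, treated with compound.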

[12] = NCI Yeast Anticancer Drug Screen. Data for the sgs1 strain (AID 173);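 also: 0% = growth of vehicle-only control cultures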; settings: S. cerevisiae sgs1 mutant, hits give high values
Outline: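 Each compound was added to cultures of the altered yeast strain. Growth was recorded, and inhibition was derived by comparison with vehicle controls.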

[13] = NCI Yeast Anticancer Drug Screen. Data for the mlh1 rad18 strain (AID 175); settings: S. cerevisiae mlh1 rad18 strain growth inhibition, hits give high values
Outline: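 Genetically defined yeast (DNA repair-deficient) exposed to compounds; growth inhibition determined relative to vehicle.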

[14] = NCI Yeast Anticancer Drug Screen. Data for the rad18 strain (AID 177); settings: S. cerevisiae rad18 mutant growth inhibition, hits give high values
Outline: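 Vehicle-treated cultures served as the baseline for scoring compound-induced growth inhibition in DNA-repair-mutant yeast.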

[15] = NCI Yeast Anticancer Drug Screen. Data for the cln2 rad14 strain (AID 165);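 also: 0% = growth equal to vehicle treated cultures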; settings: S. cerevisiae cln2 rad14 strain, hits give high values
Outline: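 Readout is yeast growth inhibition versus vehicle-treated controls, using a strain with cln2 and rad14 alterations exposed to compound.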

[16] = at 5.0 µM (retest, dose inferred, filed as 0.5)
[17] = at 50.0 µM (retest, dose inferred, filed as 5.0)

Measured: growth inhibition

CCN(CC)CCNc1ccc([N+](=O)[O-])c2nc3ccccc3c(N)c12
active: [1]; at 100.0 µM 81% | [3]; at 100.0 µM 77% | [5]; [17] 71% | [5]; at 50.0 µM 74.3% | [5]; at 100.0 µM 84% | [7]; at 50.0 µM 82.1% | [13]; at 50.0 µM 85.2%
inactive: [1]; at 1.2 µM 1% | [1]; at 3.7 µM -6% | [1]; at 11.0 µM 10% | [1]; at 33.0 µM 31% | [2]; at 1.2 µM -10% | [2]; at 3.7 µM -7% | [2]; at 11.0 µM -13% | [2]; at 33.0 µM -9% | [2]; at 100.0 µM -6% | [3]; at 1.2 µM -14% | [3]; at 3.7 µM -4% | [3]; at 11.0 µM 1% | [3]; at 33.0 µM 34% | [4]; at 1.2 µM -14% | [4]; at 3.7 µM -18% | [4]; at 11.0 µM -20% | [4]; at 33.0 µM -21% | [4]; at 100.0 µM -15% | [5]; at 1.2 µM 10% | [5]; at 3.7 µM 14% | [5]; [16] 2% | [5]; at 11.0 µM 15% | [5]; at 33.0 µM 46% | [6]; at 1.2 µM -13% | [6]; at 3.7 µM -23% | [6]; [16] -5% | [6]; at 11.0 µM -11% | [6]; at 33.0 µM -13% | [6]; [17] -2% | [6]; at 50.0 µM 35.2% | [6]; at 100.0 µM 0% | [7]; [16] -4% | [7]; [17] 6% | [8]; at 1.2 µM 5% | [8]; at 3.7 µM -7% | [8]; at 11.0 µM -12% | [8]; at 33.0 µM -6% | [8]; at 100.0 µM 4% | [9]; at 1.2 µM -15% | [9]; at 3.7 µM -40% | [9]; [16] -9% | [9]; at 11.0 µM -21% | [9]; at 33.0 µM -12% | [9]; [17] 20% | [9]; at 50.0 µM 7.35% | [9]; at 100.0 µM -11% | [10]; at 1.2 µM 1% | [10]; at 3.7 µM -1% | [10]; at 11.0 µM -2% | [10]; at 33.0 µM -3% | [10]; at 100.0 µM 2% | [11]; at 1.2 µM -5% | [11]; at 3.7 µM -7% | [11]; at 11.0 µM -9% | [11]; at 33.0 µM -4% | [11]; at 100.0 µM 8% | [12]; at 1.2 µM -4% | [12]; at 3.7 µM 2% | [12]; at 11.0 µM 6% | [12]; at 33.0 µM -2% | [12]; at 100.0 µM 13% | [13]; [16] -28% | [13]; [17] 15% | [14]; at 1.2 µM -6% | [14]; at 3.7 µM -9% | [14]; at 11.0 µM -10% | [14]; at 33.0 µM -8% | [14]; at 100.0 µM -4%

c1ccc2cc(NCNc3ccc4ccccc4c3)ccc2c1
inactive: [1]; at 1.2 µM -3% | [1]; at 3.7 µM -6% | [1]; at 11.0 µM -9% | [1]; at 33.0 µM 1% | [1]; at 100.0 µM 24% | [2]; at 1.2 µM 2% | [2]; at 3.7 µM 3% | [2]; at 11.0 µM 6% | [2]; at 33.0 µM 11% | [2]; at 100.0 µM 16% | [3]; at 1.2 µM 0% | [3]; at 3.7 µM 6% | [3]; at 11.0 µM 11% | [3]; at 33.0 µM 26% | [3]; at 100.0 µM 42% | [4]; at 1.2 µM 1% | [4]; at 3.7 µM 0% | [4]; at 11.0 µM 3% | [4]; at 33.0 µM 8% | [4]; at 100.0 µM 12% | [5]; at 1.2 µM 1% | [5]; at 3.7 µM -5% | [5]; [16] -9% | [5]; at 11.0 µM 5% | [5]; at 33.0 µM 0% | [5]; at 100.0 µM 22% | [6]; at 1.2 µM 0% | [6]; at 3.7 µM 1% | [6]; [16] 8% | [6]; at 11.0 µM 3% | [6]; at 33.0 µM 14% | [6]; [17] 46% | [6]; at 50.0 µM 69.8% | [6]; at 100.0 µM 27% | [7]; [16] 0% | [7]; [17] 46% | [15]; [16] -17% | [15]; [17] -22% | [9]; at 1.2 µM 0% | [9]; at 3.7 µM 6% | [9]; [16] 18% | [9]; at 11.0 µM -22% | [9]; at 33.0 µM 51% | [9]; at 100.0 µM 55% | [10]; at 1.2 µM -1% | [10]; at 3.7 µM 1% | [10]; at 11.0 µM 1% | [10]; at 33.0 µM 7% | [10]; at 100.0 µM 12% | [11]; at 1.2 µM 3% | [11]; at 3.7 µM 3% | [11]; at 11.0 µM 4% | [11]; at 33.0 µM -22% | [11]; at 100.0 µM 15% | [12]; at 1.2 µM 3% | [12]; at 3.7 µM 0% | [12]; at 11.0 µM 1% | [12]; at 33.0 µM 8% | [12]; at 100.0 µM 27% | [13]; [16] 12% | [13]; [17] 65% | [14]; at 1.2 µM -5% | [14]; at 3.7 µM -2% | [14]; at 11.0 µM -19% | [14]; at 33.0 µM -9% | [14]; at 100.0 µM 3%
active: [5]; [17] 75% | [5]; at 50.0 µM 95.8% | [7]; at 50.0 µM 95.3% | [15]; at 50.0 µM 76.9% | [9]; [17] 76% | [9]; at 50.0 µM 94.8% | [13]; at 50.0 µM 94.9%

C[C@@](O)(/C=C/[C@H]1CC=CC(=O)O1)[C@@H](C[C@@H](O)\C=C/C=C\C=C\CO)OP(=O)(O)O
active: [1]; at 100.0 µM 90% | [2]; at 100.0 µM 81% | [5]; at 100.0 µM 92%
inactive: [1]; at 1.2 µM 26% | [1]; at 3.7 µM 22% | [1]; at 11.0 µM 37% | [1]; at 33.0 µM 66% | [2]; at 1.2 µM 18% | [2]; at 3.7 µM 13% | [2]; at 11.0 µM 15% | [2]; at 33.0 µM 35% | [3]; at 1.2 µM 18% | [3]; at 3.7 µM 15% | [3]; at 11.0 µM 17% | [3]; at 33.0 µM 25% | [3]; at 100.0 µM 33% | [5]; at 1.2 µM 27% | [5]; at 3.7 µM 30% | [5]; [16] 1% | [5]; at 11.0 µM 41% | [5]; at 33.0 µM 62% | [5]; [17] 53% | [5]; at 50.0 µM 67.2% | [6]; at 1.2 µM 9% | [6]; at 3.7 µM 22% | [6]; [16] -2% | [6]; at 11.0 µM 25% | [6]; at 33.0 µM 46% | [6]; [17] 34% | [6]; at 50.0 µM 50.6%
